Screen size: about 71,000 compounds; about 1,800 (2.5%) were called active. Another 26% or so got no clear call; they are omitted. The call rests on the fitted dose curve; in most records, active means well fitted activation curve with a large enough effect in the signal ratio, with a control signal flat (not every such curve was filed as active); inconclusive means small, poorly fitted or top-dose-only effect, or effect the other way, or a change in a side signal; inactive means flat fitted curve, though single readings scatter; the % refers to the signal ratio. The list comes from a sample in which actives are over-represented; it also holds similar structures and randomly drawn compounds.
Experiment: Cell signaling CRE-BLA (Fsk stim); on activity change, negative = inhibition: % of control where 0% means no effect
Conditions: CHO CRE-bla reporter (cAMP response element driving beta-lactamase), forskolin EC10, beta-lactamase ratio; series mostly up to 38.2 µM; activity change, negative = inhibition: at the top concentration
From the text: NIH Molecular Libraries Screening Centers Network [MLSCN]
NIH Chemical Genomics Center [NCGC]
Assay Provider: Marshall W. Nirenberg, U.S. National heart lung & blood institute
Memories persist for different lengths of time, from seconds or minutes to a lifetime. There are two kinds of memory: short-term memory (STM) and long-term memory (LTM). STM lasts for minutes to hours, which maybe mediated by modifications of molecules involved in synaptic functions. LTM lasts for days or longer, and may be due to the formation of new synapses or restructuring of existing synapses. LTM, but not STM, requires gene transcription and synthesis of proteins. CREB (cyclic-AMP Responsive Element Binding Protein) is one of the candidates plays an important role for enhancement of some types of LTM. CREB, a family of transcription factors, regulates the transcription of genes containing cAMP Responsive Elements (CRE). CRE is a nucleotide sequence often found in the promoter regions of genes that are binding sites for CREB.
Using a beta-lactamase reporter-gene under control of cAMP responsive element, a cell-based assay [CellSensor(TM) CRE-bla CHO developed by Invitrogen Corp.] was used to measure forskolin-induced signaling. Library compounds were measured for their ability to modulate positively or negatively the action of EC10 NKH 477, a water soluble forskolin, on reporter gene activity. Compounds were screened in a titration series in 1536-well format. Positive and negative modulators were identified based on the AC50 values derived from the screening data.
NCGC Assay Protocol Summary
2000 cells/5uL in Opti-MEM medium containing 0.5% dialyzed FBS, 0.1 mM NEAA, 1 mM sodium pyruvate and 10 mM HEPES was dispensed into 1536-well plates and cells were cultured at 37 degrees Celsius overnight. […] And then the plates were incubated at 37 degrees Celsius for 3 hours. 1 uL of CCF4-dye mixture was added to each well. After incubated at room temperature for 2 hours the plates were measured on an EnVision plate reader at Excitation 405nm, Emission1=460nm and Emission 2=530nm. The %Activity was determined from the ratio of 460nm/530nm.
Keywords: NIH Roadmap, MLSCN, MLSMR, qHTS, NCGC, CRE, beta-lactamase reporter-gene assay.
In the case of `COc1ccccc1NC(=O)C1=C(C)NC2=C(C(=O)CCC2)C1c1ccc(C)o1` (centres undefined), the “activity change, negative = inhibition” value is reported as -1.9% (inactive).
With `CCOC(=O)c1cc2ccccc2nc1C` the “activity change, negative = inhibition” value was 11.4% (inactive).
In the case of `COC(=O)C1C(=O)CC(C)(O)C(C(=O)OC)C1c1ccc2c(c1)OCO2` (centres undefined), the “activity change, negative = inhibition” value is reported as -1.98% (inactive).
In the case of `O=c1c2[nH]c3ccc(Cl)cc3c2ncn1Cc1ccccn1`, the Potency is reported as 3.98 µM (active).
For `CCOc1ccc(C(=O)Nc2cc(OC)ccc2OC)cc1`, the “activity change, negative = inhibition” value was 8.36% (inactive).
For `CCOC(=O)c1cnc(-n2nc(C)cc2C)nc1-n1nc(C)cc1C`, the “activity change, negative = inhibition” value was 28.9% (inactive).
In the case of `Cc1c(NC(=O)Nc2ccccc2Cl)sc(=S)n1C`, the “activity change, negative = inhibition” value is reported as 9.49% (inactive).
In the case of `CC(C)(C)c1nc(NCC2CCCO2)c2nnn(Cc3ccccc3)c2n1` (centres undefined), the “activity change, negative = inhibition” value is reported as 7.95% (inactive).
For `O=C1c2ccccc2-c2ncnc3c(N4CCOCC4)cc(N4CCOCC4)c1c23`, the Potency was 2.51 µM (active).
With `CCn1c(SCC(=O)Nc2cc(C)ccc2C)nnc1-c1cnccn1` the Potency was 3.16 µM (active).
With `CCOc1ccc2cc(C#N)c(SCC(=O)OC)nc2c1` the “activity change, negative = inhibition” value was -0.598% (inactive).
For `CCOC(=O)c1ccc(-n2c(C)nc3c(cnn3-c3ccccc3C)c2=O)cc1`, the “activity change, negative = inhibition” value was 4.93% (inactive).
With `N=c1c2c3c(sc2ncn1N)CCCCC3` the “activity change, negative = inhibition” value was -0.591% (inactive).
For `CS(=O)(=O)N1CCN(C(=O)Cc2ccccc2)CC1`, the “activity change, negative = inhibition” value was 2.13% (inactive).
With `COc1ccc(NC(=O)CSc2nnc(-c3cccs3)n2Cc2ccco2)cc1OC` the “activity change, negative = inhibition” value was 5.96% (inactive).
With `Cc1cccc(Br)c1` the “activity change, negative = inhibition” value was -6.01% (inactive).
For `Cc1cccc(-n2nc3c(c2NC(=O)c2ccc(Br)o2)CSC3)c1C`, the “activity change, negative = inhibition” value was -9.63% (inactive).
With `Cc1cc(C)cc(N)c1` the “activity change, negative = inhibition” value was -7.14% (inactive).
With `Cc1cnc(CNc2ncncc2-c2ccccc2Cl)cn1` the “activity change, negative = inhibition” value was 6.66% (inactive).
With `c1cnn(-c2cc(N3CCOCC3)ncn2)c1` the “activity change, negative = inhibition” value was 17.7% (inactive).
With `CC1COC2C(O1)N(S(C)(=O)=O)CCN2S(C)(=O)=O` (centres undefined) the “activity change, negative = inhibition” value was -1.89% (inactive).
In the case of `Cc1cc(NC(=O)CCC2COc3ccccc3O2)no1` (centres undefined), the “activity change, negative = inhibition” value is reported as -1.78% (inactive).
For `Cc1ccc(NC(=O)CSc2nnc(-c3cnccn3)n2Cc2ccco2)cc1C`, the “activity change, negative = inhibition” value was 12.3% (inactive).
In the case of `Cn1c(-c2ccc(C(=O)c3ccccc3)s2)nc2ccccc21`, the Potency is reported as 2 µM (active).
For `CC(C)OC(=O)CN1C(=O)c2ccccc2C1=O`, the “activity change, negative = inhibition” value was -2.74% (inactive).
For `CCCCNC(=O)CSc1nccn1Cc1ccccc1`, the “activity change, negative = inhibition” value was -2.35% (inactive).
For `COc1ccc(S(=O)(=O)N2CCC(C(=O)N3CCOCC3)CC2)cc1OC`, the “activity change, negative = inhibition” value was 0.418% (inactive).
In the case of `CN1CCN(c2cc(=O)n(-c3ccc(Cl)cc3)c(=O)[nH]2)CC1`, the “activity change, negative = inhibition” value is reported as -6.94% (inactive).
With `COC(CCN(C)C)(c1ccccc1)c1ccccc1` the activity change, negative = inhibition was -22.8% [at 7.6 µM] (inactive).
For `CC/C=C/C/C=C/C/C=C/CCCCCCCC(=O)OCC`, the “activity change, negative = inhibition” value was 7.6% (inactive).
For `CCOC(=O)C(CCOc1cccc(CC)c1)C(=O)OCC`, the “activity change, negative = inhibition” value was -0.602% (inactive).
With `O=c1c2ccccc2nc(CSc2nnnn2-c2ccccc2)n1-c1ccccc1` the “activity change, negative = inhibition” value was -0.982% (inactive).
With `CCCn1c(-c2ccc(F)cc2)nc2c(NC3CCN(Cc4ccccc4)C3)nc(C)nc21` (centres undefined) the “activity change, negative = inhibition” value was 10.1% (inactive).
In the case of `COc1ccc(CCN=C2SCC(=O)N2C)cc1OC`, the “activity change, negative = inhibition” value is reported as 9.19% (inactive).
In the case of `CCOC(=O)C1CCN(C(=O)Nc2ccc(Cl)cc2)CC1`, the “activity change, negative = inhibition” value is reported as -3.28% (inactive).
With `c1ccc(CNc2ncncc2-c2cccnc2)cc1` the “activity change, negative = inhibition” value was 2.99% (inactive).
With `O=S(N1CCCCCC1)C12CC3CC(CC(C3)C1)C2` (centres undefined) the “activity change, negative = inhibition” value was 6.48% (inactive).
In the case of `CCCCn1c(CCCNC(=O)CC)nc2ccccc21`, the “activity change, negative = inhibition” value is reported as -6.76% (inactive).
With `COc1ccc(C(=O)n2nc(-c3ccc(Cl)cc3)nc2N)cc1OC` the Potency was 2 µM (active).
With `CC(C)C[C@@H](CC(=O)N[C@@H](CCC(=O)O)CC(=O)O)NC(=O)[C@@H]1CCCC[C@H]1NC(=O)C[C@@H](NC(=O)C[C@H](Cc1c[nH]c2ccccc12)NC(=O)[C@@H]1CCCC[C@H]1N)C(C)C` the “activity change, negative = inhibition” value was -15.3% (inactive).
With `CC1CCCC(N2CCN(C(=O)c3ccc(F)cc3)CC2)C1` (centres undefined) the “activity change, negative = inhibition” value was 0.17% (inactive).
With `CCOC(=O)CNC(=O)c1nn(-c2cccc(OC)c2)c(=O)c2ccccc12` the “activity change, negative = inhibition” value was 14.6% (inactive).
In the case of `CC1CCc2sc3nc(N4CCN(CCO)CC4)n4ncnc4c3c2C1` (centres undefined), the Potency is reported as 5.01 µM (active).
For `CCCCC/C=C/C=C/C=O`, the “activity change, negative = inhibition” value was -1.75% (inactive).
In the case of `Cc1ccc(N2C(=O)CC(NCc3ccc4c(c3)OCO4)C2=O)cc1Cl` (centres undefined), the “activity change, negative = inhibition” value is reported as -2.37% (inactive).
With `O=P(O)(CN1CCCCC1)CN1CCCCC1` the “activity change, negative = inhibition” value was -2.2% (inactive).
For `CCOC(=O)NCc1ccc2c(c1)OCO2`, the “activity change, negative = inhibition” value was -2.53% (inactive).
With `Cc1cc(C(=O)O)ccc1[N+](=O)[O-]` the “activity change, negative = inhibition” value was -16.5% (inactive).
For `CCCC(NS(=O)(=O)c1ccc(OC)cc1)C(=O)O` (centres undefined), the “activity change, negative = inhibition” value was 1.91% (inactive).
In the case of `CCn1c(SCC(=O)Nc2nccs2)nnc1-c1ccncc1`, the “activity change, negative = inhibition” value is reported as -3.82% (inactive).
For `O=C(CCC(=O)OCC(F)(F)C(F)F)NCc1ccccc1`, the “activity change, negative = inhibition” value was -0.132% (inactive).
For `Cc1occc1C(=O)N1CCCc2ccccc21`, the “activity change, negative = inhibition” value was 0.434% (inactive).
In the case of `Cc1cc(/C=N/n2cnnc2)c(C)n1-c1ccc2ncccc2c1`, the Potency is reported as 0.0631 µM (active).
With `Cc1cnc(CNc2nc(-c3cccnc3)nc3ccccc23)cn1` the Potency was 12.6 µM (active).
With `CCn1cc(C(=O)N2CCN(C3CCCCC3)CC2)c2cc(OC)c(OC)cc2c1=O` the Potency was 10 µM (active).
For `CCCc1cc(=O)[nH]c(SCC(=O)OCc2ccccc2)n1`, the “activity change, negative = inhibition” value was -2.25% (inactive).
For `COCC(C)n1c(SCc2ccc(C(=O)OC)o2)nc2ccccc2c1=O` (centres undefined), the Potency was 10 µM (active).
For `O=C(O)CCSc1nnc(-c2ccccc2)n1-c1ccccc1`, the activity change, negative = inhibition was 13.7% [at 7.6 µM] (inactive).
With `COc1cccc(Cn2c(=O)c(C)nc3cnc(Oc4ccccc4)nc32)c1` the Potency was 10 µM (active).

Reference: PubChem BioAssay AID662 (National Center for Advancing Translational Sciences (NCATS), 2007)
Potency means the concentration at half of the fitted maximal effect.
